Test results published in PubChem BioAssay (NCI).
Where “and” joins values, the source holds several entries; their conditions need not be identical. Equal entries are not always repeated. This is part of a sample that, as a whole, favours compounds with a hit. Of some 79,000 tested, about 15% had one in any assay. Values without a mark were called inactive. Calls of active or inactive are those of the source. Rule as the data show it: active = growth inhibition above about 70%; inactive = the rest.

Legend:
[1] = NCI Yeast Anticancer Drug Screen. Data for the rad50 strain (AID 155);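 also: 0% = growth of vehicle-only cultures of the same strain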; conditions: S. cerevisiae rad50 strain growth inhibition; at 50.0 µM; hits give high values
Summary of the method: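 Growth of the mutant yeast was measured after compound exposure and referenced to vehicle-treated cultures.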

[2] = NCI Yeast Anticancer Drug Screen. Data for the mec2-1 strain (AID 157); conditions: S. cerevisiae mec2-1 strain, at 50.0 µM, hits give high values
Summary of the method: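 Cells of the genetically defined mec2-1 yeast strain are incubated with test compound. Inhibition of growth is calculated against vehicle-treated controls.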

[3] = NCI Yeast Anticancer Drug Screen. Data for the sgs1 mgt1 strain (AID 161);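 also: 0% = growth of cultures given vehicle only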; conditions: S. cerevisiae sgs1 mgt1 strain, at 50.0 µM, hits give high values
Summary of the method: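 Mutant yeast exposed to compound; growth scored against vehicle-only wells.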

[4] = NCI Yeast Anticancer Drug Screen. Data for the cln2 rad14 strain (AID 165);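 also: 0% = growth equal to vehicle treated cultures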; conditions: S. cerevisiae cln2 rad14 strain, at 50.0 µM, hits give high values
Summary of the method: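 The screen exposed genetically defined yeast (cln2 rad14) to test compounds and scored growth inhibition relative to vehicle-treated controls.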

[5] = NCI Yeast Anticancer Drug Screen. Data for the bub3 strain (AID 167); conditions: S. cerevisiae bub3 mutant strain, at 50.0 µM, hits give high values
Summary of the method: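 Whole-cell yeast assay. The mutant strain was incubated with compounds, and growth inhibition was determined by comparison with vehicle-treated cells.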

[6] = NCI Yeast Anticancer Drug Screen. Data for the mlh1 rad18 strain (AID 175); conditions: S. cerevisiae mlh1 rad18 strain growth inhibition; at 50.0 µM; hits give high values
Summary of the method: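 Compound-treated yeast growth, normalised to vehicle controls. Strain bears defined DNA repair mutations.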

| SMILES | growth inhibition [1] | growth inhibition [2] | growth inhibition [3] | growth inhibition [4] | growth inhibition [5] | growth inhibition [6] |
| --- | --- | --- | --- | --- | --- | --- |
| CC(NC1=NCCO1)c1ccco1 (configuration not stated) | 4.45% | 9.15% | 13.2% | 30% | 6.7% | -75.8% |
| c1ccc2c(c1)CCNC2 | 21.8% | 13.2% | 19% | 5.15% | -0.55% | 24.4% |
| CNC(=O)Oc1ccc(C=Nc2cccc([N+](=O)[O-])c2)cc1 | 2.9% | 37.4% | 14.7% | 0.65% | 34.9% | 32.5% |
| O=C(Nc1cccs1)c1c(O)[nH]c(=S)[nH]c1=O | -1.35% | 20.9% | 25.1% | 16.8% | 7.05% | 4.5% |
| O=NO.O=NO.[NH-]C1CCCCC1[NH-].[Pd+2] (configuration not stated) | -11.2% | 13.1% | 15.2% | 21.2% | 9.05% | -0.3% |
| CC(C)(C)OC(=O)NCC(=O)NC(CSC(c1ccccc1)c1ccccc1)C(=O)NCC(=O)O (configuration not stated) | 8.45% | 7.3% | 11% | -6.35% | -4.9% | 15.1% |
| Cc1ccc(NC(=O)C(Cl)(Cl)Cl)cc1Cl | 1.8% | 20.6% | 16.4% | -5.2% | 25.2% | 14.8% |
| CCc1ccccc1C(C(=O)NC1CN2CCC1CC2)c1ccsc1 (configuration not stated) | -10% | -28.8% | -43.3% | -21.2% | 8.05% | -23.1% |
| CCOC(=O)C1Cc2ccc(OC)cc2C2=CC(=O)CCC21 (configuration not stated) | -13.4% | -16.9% | -9.4% | 1.65% | 5.4% | -1.15% |
| CC(C)(C)[Si](C)(C)OC(=O)CCCc1ccc(N(CCCl)CCCl)cc1 | 12.1% | -9.9% | -10.2% | 9.4% | -21.7% | -47.1% |
| O=C(COc1ccc(Cl)c(Cl)c1)Nc1ccc[n+](Cc2c(Cl)cccc2S(=O)(=O)F)c1 | 14.8% | 22.1% | -17.7% | 39.9% | -1.5% | 5.35% |
| CC(NC1=NCCO1)c1cccs1 (configuration not stated) | 12.2% | -2.15% | -20.1% | 25.9% | 15.7% | -12.9% |
| CC(C)CCC[C@@H](C)[C@H]1CC[C@H]2[C@@H]3CC[C@H]4C[C@H]5N[C@H]5C[C@]4(C)[C@H]3CC[C@]12C | 10.6% | -21.8% | 5.2% | -3.55% | -9.6% | 0.1% |
| CN(C)c1ccc(C=Cc2ccc([N+](=O)[O-])cc2)cc1.[C-]#[O+].[C-]#[O+].[C-]#[O+].[Cr] | -16.1% | -5.1% | -11.6% | 24.8% | -7.35% | -10.1% |
| Nc1cc(N)c([N+](=O)[O-])cc1[N+](=O)[O-] | 20.8% | 2.8% | 14.1% | 5.75% | 9.8% | 11.3% |
| CCCC1C(=O)NC(=O)NC1=O | 6.3% | -6% | -0.75% | -10.9% | 3.75% | -1.05% |
| N#CC1CCCCC1 | 0.4% | -5.4% | -0.35% | -3.9% | 4.65% | 1.65% |
| O=C1NC(=O)C(CC(C(=O)C(=O)Nc2ccccc2Cl)C(=O)c2ccc3ccccc3c2)C(=O)N1 (configuration not stated) | -27.7% | 7.8% | -6.3% | -32.8% | 2.4% | -3.45% |
| [Ni+2].[S-]CC[S-] | 0.4% | 12.4% | -8.75% | 1.95% | 0.4% | -4.85% |

| SMILES | growth inhibition [1] | growth inhibition [2] | growth inhibition [3] | growth inhibition [4] | growth inhibition [5] | growth inhibition [6] |
| --- | --- | --- | --- | --- | --- | --- |
| CC(=O)C1(c2ccccc2)CCCN(C)CC1 (configuration not stated) | -7.8% | -8.95% | 8.2% | 1.35% | 3.45% | -3.45% |
| COP(=O)(OC)C(=O)c1ccccc1 | -11.6% | -17.2% | -7.8% | -31.9% | -23.8% | -16.1% |
| CN1CCN(C)C(N2CCOCC2)C(C)(C)C1 (configuration not stated) | 15.4% | -4.2% | -8.15% | -9.45% | 0.85% | 2.85% |
| Cc1cccc(-n2c(C)nc3ccccc3c2=O)c1C | -15.2% | -1.1% | -3.35% | -2.6% | -0.6% | -13.1% |
| CCN(CC)C(=O)N1CN(c2ccccc2)C2(CCN(CCCSc3ccc(F)cc3)CC2)C1=O | 13.5% | 0.65% | 15.8% | 12.4% | 48.4% | 20.6% |
| Nc1cc(C(=O)O)ccc1O.[Cl][Sn][Cl] | 2.2% | -4.15% | -6.4% | -45.8% | -1.65% | -19.4% |
| C/C=C/C=C\C=C/C(O)CC(OP(=O)(O)O)C(C)(O)/C=C/C1CC=CC(=O)O1 (configuration not stated) | -9.75% | -52% | -20.4% | 8.65% | -3.35% | -44.2% |
| CC(C)OP(=O)(OC(C)C)C(C(F)(F)F)C(F)(F)F | -3.65% | 9.65% | 19% | 45.9% | 10.6% | -23.1% |
| COc1cc2[nH]cc(CN(C)C)c2cc1OC | 3% | -0.55% | -11.2% | -18.9% | -0.25% | -7.35% |
| NC(=O)c1ccc(NN=O)nc1 | -10.4% | 0.9% | 1.1% | -9.85% | -2.85% | -2.5% |
| C/C=C/CC1(C(C)C)C(=O)NC(=O)NC1=O | 8.6% and 18.7% | 11.2% and 8% | -4.2% and 10.8% | 3.8% and 10.6% | -1.25% and 1.2% | -1.65% and 8.4% |
| CC(C)c1cccc(OC(=O)N(C)C=O)c1 | -8.1% | 12.7% | -12.8% | -46.4% | -21.4% | -1.5% |
| O=C(OCC1CCCN2CCCCC12)c1cccnc1 (configuration not stated) | 7.7% | -10.8% | -28.3% | 14.9% | -8.5% | -25.3% |
| CC[n+]1c(/C=C/c2ccc(N(CCCl)CCCl)cc2)ccc2cc(NC(=O)/C=C/c3ccccc3)ccc21 | 82.1% (active) | 86.5% (active) | 87.7% (active) | 85.5% (active) | 86.5% (active) | 82% (active) |
| CC(C)N(N=O)C(C)C | 13.7% | -4.6% | 6.85% | 1.9% | 0.95% | 16.5% |
| O=C([O-])C(F)(F)C(F)(F)F.[C-]#[O+].[C-]#[O+].[C-]#[O+].[C-]#[O+].[C-]#[O+].[Mn] | -8% | -29% | 3.65% | 0% | 0.25% | -7.25% |
| Cc1ccc(N2CC=C(c3ccccc3)OP2(=O)N(CCCl)CCCl)cc1 (configuration not stated) | 76.8% (active) | 84.8% (active) | 75.4% (active) | 80.7% (active) | 87.9% (active) | 70.2% (active) |
| CC(=S)N=Cc1c(O)[nH]c(=O)[nH]c1=O | -6.2% | -6.8% | -10.2% | 21.6% | -7.55% | 9.55% |
